# Screening data from PubChem BioAssay.
# A selection: hits, their analogues and other compounds. The true share with any hit is near 2.8%.
# Pol kappa inh-1 – blocks human DNA polymerase kappa activity. purified Pol kappa, fluorescent DNA synthesis assay, 10 min. Potency, µM (doses to about 107 µM), for the others: top-dose activity, negative = inhibition, usual class: inhibitors. 400,000 compounds, 0.53% hits. AID 588579; note: potency is the fitted concentration of half-maximal effect; % is set by controls: 0 for no effect and ±100 for the full control effect
#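 Readout: fluorescence, taken kinetically at 0 and 10 min. Conditions: 10 nM Pol kappa, 15 min RT compound preincubation, 50 nM substrate final. Controls: enzyme-free buffer wells.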
# WRN inhibitor – inhibitors of human WRN helicase; Q14191; WRN helicase unwinding, fluorescent forked duplex, kinetic; Potency, µM (series often up to 114 µM), without a hit: at the highest dose activity change, negative = inhibition, actives largely listed as inhibitors; 360,000 compounds, 0.46% hits; AID 651768; note: potency is the fitted concentration of half-maximal effect; % is set by controls: 0 for no effect and ±100 for the full control effect; nearly all actives have a fitted effect of over 55% in size
#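 WRN at 20 nM final preincubated with compound 15 min at room temperature; reaction started with 100 nM fluorophore/quencher forked duplex oligonucleotide and 2 mM ATP final. Unwinding followed kinetically by red fluorescence (ex 525, em 598 nm).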
# PI5P4K alpha inh – inhibitors of human PI5P4K alpha. 330,000 compounds, 1.2% hits. P48426. PI5P4Kalpha enzyme, ADP-Glo luminescence, 60 min; active compounds read low. AID 652105. max response, %; active = max response of -50% or lower; inconclusive = between -30% and -50%; inactive = -30% or higher; note: value at the top dose of about 77 µM; % is set by controls: 0 for no effect and ±100 for the full control effect
#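 Reactions run in 0.038 M HEPES pH 7.4, 0.28 mM EGTA, 0.1% CHAPS and 5% DMSO, with PI5P4Kalpha, substrate, compound and 5 microM ATP final, one hour at room temperature. Readout is ADP-Glo luminescence.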
# POLB inh – blocks human DNA polymerase beta activity. P06746. Pol beta primer extension/strand displacement, fluorescence kinetic. Potency, µM (doses to about 114 µM), for the others: top-dose activity change, negative = inhibition, actives largely listed as inhibitors. 340,000 compounds, 1.3% hits. AID 485314; note: potency is the fitted concentration of half-maximal effect; % is set by controls: 0 for no effect and ±100 for the full control effect
#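 Reaction started by 50 nM substrate onto compound-treated Pol beta (10 nM, 15 min preincubation, room temperature); plates read at 0 min and 10 min. Normalized concentration-effect data fitted by four-parameter Hill equation.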
# Pol eta inh-1 – inhibitors of human DNA polymerase eta | recombinant Pol eta, fluorescent DNA replication assay | Q9Y253 | 390,000 compounds, 1.2% hits | AID 588591 | Potency, µM (doses to about 114 µM), for the others: top-dose activity change, negative = inhibition, usual class: inhibitors; note: potency is the fitted concentration of half-maximal effect; % is set by controls: 0 for no effect and ±100 for the full control effect
#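 Pol eta at 10 nM preincubated with compounds 15 min at room temperature; reaction started with fluorescent substrate (50 nM final) and read kinetically at 0 and 10 min.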
# POLI inh – blocks human DNA polymerase iota activity; Pol iota fluorescent replication assay, 10 min; Potency, µM (titrated, usually from 115 µM), for inactives: at the top dose activity, negative = inhibition, actives largely listed as inhibitors; 390,000 compounds, 1% hits; note: potency is the fitted concentration of half-maximal effect
# Target sequence (Q9UNA4 whole entry, looked up): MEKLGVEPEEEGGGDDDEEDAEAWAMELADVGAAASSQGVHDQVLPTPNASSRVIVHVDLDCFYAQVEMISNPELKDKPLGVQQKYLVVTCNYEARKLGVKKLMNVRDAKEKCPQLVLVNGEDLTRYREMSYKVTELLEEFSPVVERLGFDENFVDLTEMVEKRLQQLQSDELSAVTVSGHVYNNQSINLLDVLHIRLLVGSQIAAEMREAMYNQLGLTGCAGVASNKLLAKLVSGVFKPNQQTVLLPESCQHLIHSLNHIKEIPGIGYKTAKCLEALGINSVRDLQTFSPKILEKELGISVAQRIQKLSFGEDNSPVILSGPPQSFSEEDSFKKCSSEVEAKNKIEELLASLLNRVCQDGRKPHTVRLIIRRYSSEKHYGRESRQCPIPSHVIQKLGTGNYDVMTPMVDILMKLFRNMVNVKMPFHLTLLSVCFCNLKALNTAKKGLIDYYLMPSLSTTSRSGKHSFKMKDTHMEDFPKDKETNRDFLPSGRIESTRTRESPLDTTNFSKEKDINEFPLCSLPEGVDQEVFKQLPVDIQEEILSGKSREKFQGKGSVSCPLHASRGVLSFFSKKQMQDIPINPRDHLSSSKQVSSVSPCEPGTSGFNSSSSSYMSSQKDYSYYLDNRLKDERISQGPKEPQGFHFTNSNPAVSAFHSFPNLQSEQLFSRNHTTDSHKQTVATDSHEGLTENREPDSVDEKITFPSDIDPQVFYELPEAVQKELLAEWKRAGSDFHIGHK
#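 Pol iota at 10 nM preincubated 15 min with compounds at room temperature; reaction started with fluorescent substrate, 50 nM final. Fluorescence read kinetically at 0 and 10 min; buffer-only wells as negative control.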
# Pol kappa inh-2 – confirmation of human DNA polymerase kappa inhibitors; shares compounds with Pol eta inh-1; purified Pol-kappa, fluorescent strand-displacement substrate; Potency, µM, hits mostly inhibitors; 920 compounds, 76% hits; AID 720501; note: potency is the fitted concentration of half-maximal effect
# Pol eta inh-2 – confirmation of human DNA polymerase eta inhibitors. shares compounds with Pol eta inh-1. Pol eta primer extension, TAMRA/BHQ fluorescence, 10 min. Potency, µM, usual class: inhibitors. 2,600 compounds, 64% hits. AID 720502; note: potency is the fitted concentration of half-maximal effect
# * = called active by the depositor; ? = inconclusive; · = no result shown; [ ] = another dose, or the depositor's remark. Unless noted, calls come from the whole dose curve; as a rule, active = well fitted curve in the direction sought with a large enough effect; inconclusive = small, poorly fitted or top-dose-only effect, or another doubt; inactive = no such curve, though single readings can be large; an effect the other way counts as inactive or inconclusive.
SMILES,Pol kappa inh-1,WRN inhibitor,PI5P4K alpha inh,POLB inh,Pol eta inh-1,POLI inh,Pol kappa inh-2,others
CC(=O)Nc1ccc2nc3c(=O)n(C)c(=O)n(C)c3nc2c1,?,10µM*,?,?,35µM*,10µM*,·,Pol eta inh-2=85*
COc1ccc(Cl)cc1S(=O)(=O)n1cnc2ccccc21,5%,-2%,-3,?,-5%,2%,·,
COc1ccc(-c2onc(C)c2C)cc1S(=O)(=O)Nc1cccc(C#N)c1,4%,·,·,6%,-2%,-14%,·,
Cc1ncc(COP(=O)(O)O)c(C=O)c1O,1%[60.1 µM],·,·,·,·,·,·,
CCOc1ccccc1N1CCN(c2nc3ccccc3nc2C(C#N)C(=O)OC)CC1 (stereo not drawn),-4%,-1%[57.1 µM],-3,24%,?,25%,·,
Cc1cc(=O)oc2cc(OCC(=O)N3c4ccccc4NC(=O)C3(C)C)ccc12,?,-1%[11.6 µM],?,·,56µM*,40µM*,·,Pol eta inh-2=?
Oc1c(Br)cc(/C=N/Nc2ccc(Cl)nn2)cc1Br,?,45µM*,-93*,50µM*,22µM*,?,·,Pol eta inh-2=85*
COc1ccc(N2CCN(C(=O)CCc3c(C)nn(-c4ccc(N5CCCC5)nn4)c3C)CC2)cc1,0%,·,·,17%,-15%,12%,·,
COc1cc(-c2oc3cc(O)ccc3c(=O)c2O)ccc1O,-10%[60.1 µM],·,·,·,·,·,·,
CCCCCCN1CCN(C2CN(Cc3ccccc3)S(=O)(=O)C2)CC1 (stereo not drawn),·,1%,1,·,·,·,·,
CS(=O)(=O)Nc1cccc(-c2cc(NC=O)c3ncc(-c4ccc(F)cc4)n3c2)c1,·,-31%,?,·,·,·,·,
Cc1nnc(SCC2=C(C(=O)O)N3C(=O)C(NC(=O)COc4ccccc4)C3SC2)s1 (stereo not drawn),79µM*,?,-11,·,10µM*,?,?,Pol eta inh-2=38*
Oc1ccc2ccccc2c1SSc1c(O)ccc2ccccc12,0%[60.1 µM],·,·,·,·,·,·,
CCOc1ccc(CCNC(=O)C2CC(C)=CCC2C(=O)O)cc1OCC (stereo not drawn),-26%,-5%[11.6 µM],3,25µM*,28µM*,?,·,Pol eta inh-2=54*
O=C1Cc2cc(O)ccc2O1,0%,-8%,-3,·,-21%,24%,·,
Cc1ccc(S(=O)(=O)NC(=O)N(C)C2CCCCC2)cc1,-2%,11%,-1,31%,-9%,20%,·,
COc1ccc(/C=C/C(=O)O)cc1S(=O)(=O)N1CCCc2ccccc21,-40%,-6%[11.6 µM],-30,?,45µM*,0%,·,Pol eta inh-2=60*
CCC1(c2ccc(F)cc2)NC(=O)N(CC(=O)N2CCN(S(=O)(=O)c3ccc(C)cc3C)CC2)C1=O (stereo not drawn),-3%,-5%,3,·,-21%,12%,·,
COc1ccc2occ(CC(=O)Nc3ccc(S(=O)(=O)Nc4nccc(C)n4)cc3)c2c1,?,·,·,?,79µM*,?,47*,Pol eta inh-2=?
